CHT PAM: allosteric activators of human choline transporter CHT; CHT-expressing cells, membrane potential dye, choline EC20; hits give high values; LV-AA mutant CHT in HEK293 cells; Q9GZV3; AID 488977; 310,000 compounds, 0.49% hits; B-score at 10 µM;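 active means initial fluorescence not abnormally high and integrated response B-score, plate-corrected, over 3 SD above library mean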
HIF activator: HIF pathway transcriptional activation; activation, % at 7.5 µM (by protocol); 300,000 compounds, 0.32% hits; AID 1910; U2OS HRE-luciferase reporter, luminescence; normalized: DMSO 0%, desferrioxamine 100%;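 active means mean activation of at least 10% of the iron chelator positive control signal, with at least half of replicates also reaching 10%; inconclusive means mean and replicate majority disagree about reaching 10%; inactive means mean and most replicates under 10%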
AI-2 QS mod: modulates the Vibrio harveyi AI-2 quorum sensing system | Vibrio harveyi JMH597 AI-2 luminescence/OD600 ratio, 9 h; hits give low values; strain lacks LuxN and CqsS sensors; 0 = neutral-control median | activity change, % at 7.5 µM | 300,000 compounds, 0.4% hits; in the data active means activity change below about -75%, passing the limit was not always enough; inconclusive means no clear call, values can overlap the other calls;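 further: luminescence divided by OD600 gain over 9 h not by final OD600 alone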
Platelet DG rel: modulates dense granule release in human platelets; human platelet-rich plasma, SFLLRN dense granule ATP release, luminescence; inhibition, %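 (compounds screened at 7.5 µM in platelet-rich plasma)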; 300,000 compounds, 0.22% hits; AID 1663;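 active means mean replicate score, as percent of positive control, at or above 50; inconclusive means mean below 50 but at least one replicate at or above 50; inactive means mean and every replicate below 50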
CHT inh: human CHT choline transport inhibition; 310,000 compounds, 0.86% hits; CHT-expressing cells, membrane potential dye, choline response; hits give low values; B-score at 10 µM;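 active means B-score over 3 SD under the library average, and starting fluorescence ratio not unusually high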;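 further: choline stimulus applied at its EC90 after an EC20 pre-addition; B-score computed on integrated fluorescence ratio after choline addition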
VLA-4 inh: inhibition in a human VLA-4 binding assay; VLA-4 expressing cells, ligand binding flow cytometry; 330,000 compounds, 0.2% hits; AID 2557; P13612; inhibition, % (about 7 µM as worked out from the volumes in the protocol); in the data active means inhibition above about 50%
Target sequence (P13612 whole entry, looked up): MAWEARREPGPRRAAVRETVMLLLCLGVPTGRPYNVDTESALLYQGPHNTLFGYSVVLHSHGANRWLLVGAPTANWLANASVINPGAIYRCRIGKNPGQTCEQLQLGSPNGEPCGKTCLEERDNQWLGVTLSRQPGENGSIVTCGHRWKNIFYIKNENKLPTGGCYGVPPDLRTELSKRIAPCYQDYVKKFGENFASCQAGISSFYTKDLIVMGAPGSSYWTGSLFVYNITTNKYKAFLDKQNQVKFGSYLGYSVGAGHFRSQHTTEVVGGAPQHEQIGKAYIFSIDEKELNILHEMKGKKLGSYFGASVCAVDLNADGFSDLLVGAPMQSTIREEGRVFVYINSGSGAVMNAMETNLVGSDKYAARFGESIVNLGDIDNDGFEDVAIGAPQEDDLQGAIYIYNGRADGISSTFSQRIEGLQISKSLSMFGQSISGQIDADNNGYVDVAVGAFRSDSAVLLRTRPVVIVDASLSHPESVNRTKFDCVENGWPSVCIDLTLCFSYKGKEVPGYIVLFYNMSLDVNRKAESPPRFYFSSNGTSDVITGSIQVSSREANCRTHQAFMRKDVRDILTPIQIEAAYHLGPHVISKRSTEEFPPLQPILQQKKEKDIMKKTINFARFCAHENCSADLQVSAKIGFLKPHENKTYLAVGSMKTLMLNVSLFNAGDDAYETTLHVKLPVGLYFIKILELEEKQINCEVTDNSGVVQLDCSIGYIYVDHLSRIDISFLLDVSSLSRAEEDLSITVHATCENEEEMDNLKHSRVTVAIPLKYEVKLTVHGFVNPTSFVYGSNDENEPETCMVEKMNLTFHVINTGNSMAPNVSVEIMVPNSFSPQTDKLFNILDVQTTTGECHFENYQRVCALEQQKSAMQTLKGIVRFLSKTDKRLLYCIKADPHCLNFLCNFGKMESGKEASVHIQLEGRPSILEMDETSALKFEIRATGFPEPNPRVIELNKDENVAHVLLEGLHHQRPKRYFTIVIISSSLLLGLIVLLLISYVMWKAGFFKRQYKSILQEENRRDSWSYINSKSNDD
Numbers stand for hits; n = inactive; u = inconclusive; x = no result given. Compounds with a hit are over-represented: about 2.2% of the library has one in this group of screens.

SMILES | CHT PAM | HIF activator | AI-2 QS mod | Platelet DG rel | CHT inh | VLA-4 inh
O=C(COc1ccc(F)cc1)NCCNC(=O)COc1ccc(F)cc1 | x | x | x | x | x | n
Cc1ccc2nc(-c3ccccc3NC(=O)CCC(=O)O)c(=O)[nH]c2c1 | n | 24 | n | n | n | n
C=CCNC(=S)N/N=C(\C)c1ccccn1 | n | 14 | n | n | n | n
O=C(N/N=C/c1c(O)ccc2ccccc12)c1[nH]ncc1Br | n | 115 | n | n | n | n
CC(C)c1ccc(N(C(=O)CNC(=O)c2ccco2)C(C(=O)NC2CCCC2)c2cccnc2)cc1 (centres undefined) | n | n | n | n | n | n
Cn1c(=O)c2c(nc(CN3CCN(c4ccccc4)CC3)n2Cc2ccccc2Cl)n(C)c1=O | x | n | n | n | x | x
COc1ccccc1NC(=O)NCC(c1ccco1)N1CCCCC1 (centres undefined) | n | n | n | n | n | n
CCc1ccc(/C=C2/SC(=S)N(CCC(=O)Nc3cccc(C(=O)O)c3)C2=O)cc1 | n | n | n | n | -5.93 | n
CCOC(=O)c1c(C)nc2cc(C)ccn12 | n | 14 | n | n | n | n
COc1ccc(Cn2nnnc2C(c2ccccn2)N2CCN(c3cc(Cl)ccc3C)CC2)cc1 (centres undefined) | n | n | n | n | n | n
O=C(O)c1ccc(N/N=C/c2ccc(-c3cc(Cl)ccc3Cl)o2)cc1 | n | n | -80 | n | n | n
O=C(CC1C(=O)NCCN1CC(c1ccccc1)c1ccccc1)NC1CC1 (centres undefined) | n | n | n | n | n | n
CCOC(=O)C1CCN(S(=O)(=O)c2c(Cl)ccc3nonc23)CC1 | n | n | n | n | -5.4 | n
O=C1CCC(=O)N1c1ccc(CSc2nc3ccccc3[nH]2)cc1 | n | n | n | n | n | n
CC(=O)Nc1ccc(NC(=O)c2ccc(COc3ccccc3Br)o2)cc1 | n | n | n | n | n | n
COc1ccc(N(C)C(=O)c2cc3c(s2)-c2c(C)cccc2OC3)c(OC)c1 | n | n | n | n | n | n
CCN(CC)c1ccc(/C=C/C(=O)c2cccnc2)cc1 | n | n | n | n | n | 50
O=C(/C=C/c1ccc(Br)cc1)NCc1cccs1 | n | n | n | n | n | n
N#Cc1ccc(CN2CCN(c3ccc(S(=O)(=O)N4CCCC4)cn3)CC2)cc1 | x | x | x | x | x | n
O=C(N/N=C(\c1ccccc1)c1cccnc1)c1cccc(F)c1 | n | 89 | n | n | n | n
c1ccc(CSc2nnc(-c3c[nH]c4ccccc34)o2)cc1 | n | n | -82 | n | n | n
Cc1[nH]c(=O)[nH]c(=O)c1/C=N/NC(=O)CCNC(=O)OC(C)(C)C | n | n | n | 77 | n | n
Fc1ccccc1NC(=S)Nc1ccc(Br)cc1 | n | 80 | n | n | n | n
Cc1cc(N2CCN(c3ccccn3)CC2)n2cc(-c3ccccc3)nc2n1 | n | n | n | n | n | n
O=C(/C=C/Nc1ccc(Br)cc1F)c1ccccc1 | n | n | n | 50 | n | n
SMILES | CHT PAM | HIF activator | AI-2 QS mod | Platelet DG rel | CHT inh | VLA-4 inh
Cc1cc(C)c(C#N)c(Oc2ccc(O)cc2)n1 | n | n | n | n | n | n
Cc1ccc(C(=O)NCC(=O)N2CCc3ccccc3C2)cc1C | n | n | n | n | n | n
O=C(NCCc1csc(-c2cccc(F)c2)n1)c1ccco1 | n | 16.0 | n | n | n | n
c1ncn(C23CC4CC(CC(C4)C2)C3)n1 | n | n | n | n | n | n
CCOC(=O)C1CCN(c2ncnc3cc(OC)c(OC)cc23)CC1 | n | n | n | 58 | n | n
O=C(Cc1cccc2ccccc12)Nc1ccc(N2CCOCC2)cc1 | n | n | n | n | n | n
O=[N+]([O-])c1c(Nc2ccc(O)cc2)cc(Cl)c2nonc12 | n | n | -174 | 56 | n | n
O=C(O)c1ccc(NCc2ccc3c(c2)OCO3)cc1 | n | n | -91.8 | n | n | n
O=C(Nc1ccc(OC(=O)c2ccco2)cc1)c1ccco1 | n | n | n | n | n | n
Cc1nnc(SCC(=O)N(C2CCCCC2)C2CCS(=O)(=O)C2)n1N (centres undefined) | n | n | n | n | n | n
COc1ccc(C(CNC(=O)c2ccc(S(=O)(=O)N3CC(C)CC(C)C3)cc2)N(C)C)cc1 (centres undefined) | x | x | x | x | x | n
O=C(Cn1cnc2ccccc2c1=O)N/N=C/c1ccc(Br)cc1 | n | n | n | n | n | n
O=C(CCCN1C(=O)/C(=C/c2ccccc2Cl)SC1=S)NNC(=O)c1ccc(Cl)cc1Cl | n | n | n | 53 | n | n
CC1Oc2ccccc2C=C1/C=N/Nc1ccc(C(=O)O)cc1 (centres undefined) | n | n | -92 | n | n | n
Cc1onc(-c2c(F)cccc2Cl)c1C(=O)O/N=C(\N)c1ccc([N+](=O)[O-])o1 | n | n | n | n | n | n
Cc1ccc(Cc2c[nH]c(=S)s2)cc1 | n | n | -89 | n | n | n
CN(C)NC1=CC(=[N+]2CCCC2)CC(C)(C)C1 | n | n | n | n | n | n
CC(=O)NC(c1cccs1)c1cc([N+](=O)[O-])c2cccnc2c1O (centres undefined) | n | 18 | n | n | n | n
O=C(c1nc2ccc(Cl)cn2c1CN1CCC[C@H]1CO)N1CCCCCCC1 | n | n | n | n | n | n
O=[N+]([O-])c1cc(C(F)(F)F)cc([N+](=O)[O-])c1NN=C1CCCCC1 | n | n | n | n | n | n
CCCCn1c(SCN2C(=O)c3ccccc3C2=O)nc2cc(S(N)(=O)=O)ccc21 | x | n | n | 80 | x | x
Cc1ccc(O)c(/C=N/NC(=O)c2[nH]ncc2Br)c1 | n | n | n | n | n | n
N#Cc1ccc(-c2nc3ccc(Br)cc3c(=O)n2O)cc1 | n | n | -111 | n | n | n
O=Cc1coc2c(ccc3ccccc32)c1=O | n | n | u | n | -6.5 | n
COc1ccc(C(=O)OCC(=O)c2c[nH]c3ccccc23)cc1OC | x | x | x | x | x | n
SMILES | CHT PAM | HIF activator | AI-2 QS mod | Platelet DG rel | CHT inh | VLA-4 inh
Oc1c(C=NCc2ccccc2)sc2ccccc12 | n | n | -92 | n | n | n
Cc1nc2sccn2c(=O)c1S(=O)(=O)NC(C)c1ccccc1 (centres undefined) | n | n | n | 63 | n | n
Cc1ccc(S(=O)(=O)CCC(=O)OCC(=O)c2cc(C)ccc2C)cc1 | n | n | n | n | n | n
CCc1ccc(/C=C2/SC(=S)N(CCCC(=O)Nc3ccccc3C(=O)O)C2=O)cc1 | n | n | n | n | -7.51 | n
Oc1c(C(c2ccccc2Cl)N2CCCC2)ccc2cccnc12 (centres undefined) | n | 59.0 | u | n | n | n
CN(C(=O)CSc1nnc(COc2ccccc2F)n1N)C1CCS(=O)(=O)C1 (centres undefined) | n | n | n | n | n | n
Clc1ccc(/C=C/c2nc3ccccc3[nH]2)cc1 | n | n | n | 78 | n | n
COc1ccccc1OCc1ccc(C(=O)NC(C)(C)C)o1 | n | n | n | n | n | n

Source: PubChem BioAssay
